The panel holds about 83,000 compounds, 20% with a hit somewhere; the sample as a whole holds those more often.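 Cells were grown in 96-well plates and exposed to the test compound at a single concentration for 48 hours; results are reported as percent growth, with values below 10 considered active.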 Activity calls are given as the source filed them.
Key:
Test in all cases: NCI-60 one-dose screen, 48 h (100 = growth as untreated, 0 = no growth, -100 = all killed)
Conditions in all cases: 10 µM unless noted
HCT-15 colon = test system: HCT-15 colon
HT29 colon = test system: HT29 colon
SNB-75 CNS = test system: SNB-75 CNS
SNB-19 CNS = test system: SNB-19 CNS
U251 CNS = test system: U251 CNS
PC-3 prostate = test system: PC-3 prostate
SK-MEL-5 melanoma = test system: SK-MEL-5 melanoma
UACC-62 melanoma = test system: UACC-62 melanoma
LOX IMVI melanoma = test system: LOX IMVI melanoma
SK-MEL-28 melanoma = test system: SK-MEL-28 melanoma
SK-MEL-2 melanoma = test system: SK-MEL-2 melanoma
EKVX NSCLC = test system: EKVX NSCLC
SN12C renal = test system: SN12C renal
UO-31 renal = test system: UO-31 renal
TK-10 renal = test system: TK-10 renal
ACHN renal = test system: ACHN renal
CAKI-1 renal = test system: CAKI-1 renal
A498 renal = test system: A498 renal
CCRF-CEM leukemia = test system: CCRF-CEM leukemia
MOLT-4 leukemia = test system: MOLT-4 leukemia

Measured: growth

NC(N)=Nc1ccc(Oc2cccc(Nc3ccc(Br)c(C(F)(F)F)c3)c2)cc1
active: SNB-19 CNS -15.9% | U251 CNS -78.9% | PC-3 prostate 1.98% | UACC-62 melanoma 7.23% | LOX IMVI melanoma -97.1% | SN12C renal -21.3% | A498 renal 0.698% | CCRF-CEM leukemia 3.83% | MOLT-4 leukemia 9.79%
inactive: HCT-15 colon 69.9% | HT29 colon 11.5% | SNB-75 CNS 27.1% | SK-MEL-5 melanoma 22.5% | SK-MEL-28 melanoma 58.3% | SK-MEL-2 melanoma 35.6% | EKVX NSCLC 25.5% | UO-31 renal 75.2% | TK-10 renal 54.9% | ACHN renal 68.3% | CAKI-1 renal 39.8%

CC[C@]12C=CCN3CC[C@@]4(c5cc(NC(=O)COc6cc(O)c7c(=O)cc(-c8ccccc8)oc7c6)c(OC)cc5N(C)[C@H]4[C@@](O)(C(=O)OC)[C@@H]1OC(C)=O)[C@@H]32
active: HCT-15 colon -69% | HT29 colon -61% | SNB-75 CNS -34.2% | SNB-19 CNS -54.3% | U251 CNS -87.5% | PC-3 prostate -88.7% | SK-MEL-5 melanoma -90.9% | UACC-62 melanoma -87.3% | LOX IMVI melanoma -93.2% | SK-MEL-28 melanoma -89% | SK-MEL-2 melanoma -82.9% | EKVX NSCLC -42.2% | SN12C renal -75.4% | UO-31 renal -84.9% | TK-10 renal -45.5% | ACHN renal -78.1% | CAKI-1 renal -78.3% | A498 renal -89.6% | CCRF-CEM leukemia -20.2% | MOLT-4 leukemia -23%

NS(=O)(=O)c1ccc(-n2cc(CN3CCCCC3)nn2)cc1
inactive: HCT-15 colon 107% | HT29 colon 96.7% | SNB-75 CNS 92.8% | SNB-19 CNS 102% | U251 CNS 104% | PC-3 prostate 98.9% | SK-MEL-5 melanoma 99.6% | UACC-62 melanoma 97.4% | LOX IMVI melanoma 101% | SK-MEL-28 melanoma 109% | SK-MEL-2 melanoma 109% | EKVX NSCLC 101% | SN12C renal 100% | UO-31 renal 82.2% | TK-10 renal 102% | ACHN renal 107% | CAKI-1 renal 92.6% | A498 renal 93.6% | CCRF-CEM leukemia 108% | MOLT-4 leukemia 98.5%

COc1ccc2c(c1)Oc1nc(N)c(C#N)c(N)c1C2Sc1ccc(C)cc1 (stereo not given)
inactive: SNB-75 CNS 88.7% | EKVX NSCLC 19.3% | A498 renal 33.4%
active: HCT-15 colon -82.5% | HT29 colon -26.8% | SNB-19 CNS 7.65% | U251 CNS 0.124% | PC-3 prostate -43.8% | SK-MEL-5 melanoma -25.1% | UACC-62 melanoma 9.86% | LOX IMVI melanoma -98.4% | SK-MEL-28 melanoma -25.9% | SK-MEL-2 melanoma -36.4% | SN12C renal 0.951% | UO-31 renal -81.6% | TK-10 renal -23.4% | ACHN renal -96.9% | CAKI-1 renal -7.52% | CCRF-CEM leukemia -16.1% | MOLT-4 leukemia -12.9%

Cc1nc(-c2ccccc2O)ccc1C(=O)N=Nc1c(O)[nH]c2ccc(Br)cc12
inactive: HCT-15 colon 69.9% | HT29 colon 112% | SNB-75 CNS 93.7% | SNB-19 CNS 101% | U251 CNS 103% | PC-3 prostate 88.2% | SK-MEL-5 melanoma 96.9% | UACC-62 melanoma 91.6% | LOX IMVI melanoma 107% | SK-MEL-28 melanoma 101% | SK-MEL-2 melanoma 104% | EKVX NSCLC 79.6% | SN12C renal 95.1% | UO-31 renal 73% | TK-10 renal 167% | ACHN renal 91.5% | CAKI-1 renal 84.6% | A498 renal 101% | CCRF-CEM leukemia 86.1% | MOLT-4 leukemia 102%

CCNC(=O)N1CCc2cc(OC)c(OCCc3ccc(OC)cc3)cc2C1c1ccc([N+](=O)[O-])cc1C (stereo not given)
inactive: SNB-75 CNS 21% | SNB-19 CNS 28.4% | U251 CNS 16.4% | PC-3 prostate 23.4% | UACC-62 melanoma 30.4% | SK-MEL-28 melanoma 47.8% | SK-MEL-2 melanoma 22.3% | EKVX NSCLC 42.2% | SN12C renal 44% | UO-31 renal 29.3% | TK-10 renal 54.8% | ACHN renal 30.4% | CAKI-1 renal 27.2% | CCRF-CEM leukemia 33.4% | MOLT-4 leukemia 26.1%
active: HCT-15 colon 7.24% | HT29 colon 4.69% | SK-MEL-5 melanoma 0.509% | LOX IMVI melanoma 7.24% | A498 renal -16.8%

COC(=O)c1[nH]nc2c1C1(C(=O)N(C)c3ccccc31)C(C#N)=C(N)O2 (stereo not given)
inactive: HCT-15 colon 101% | HT29 colon 104% | SNB-75 CNS 91.5% | SNB-19 CNS 101% | U251 CNS 105% | PC-3 prostate 91% | SK-MEL-5 melanoma 99.4% | UACC-62 melanoma 96.1% | LOX IMVI melanoma 97% | SK-MEL-28 melanoma 105% | SK-MEL-2 melanoma 105% | EKVX NSCLC 99.3% | SN12C renal 97.9% | UO-31 renal 79.7% | TK-10 renal 102% | ACHN renal 97.9% | CAKI-1 renal 91.1% | A498 renal 90.2% | CCRF-CEM leukemia 109% | MOLT-4 leukemia 112%

NC(N)=Nc1ccc(Oc2cccc(Nc3ccc(Cl)c(C(F)(F)F)c3)c2)cc1
active: U251 CNS -27.6% | LOX IMVI melanoma -62.4%
inactive: HCT-15 colon 79.5% | HT29 colon 49% | SNB-75 CNS 47.4% | SNB-19 CNS 24.8% | PC-3 prostate 28.3% | SK-MEL-5 melanoma 43.9% | UACC-62 melanoma 40.1% | SK-MEL-28 melanoma 67.7% | SK-MEL-2 melanoma 83.7% | EKVX NSCLC 36.1% | SN12C renal 27.1% | UO-31 renal 76.2% | TK-10 renal 82.6% | ACHN renal 74% | CAKI-1 renal 39.8% | A498 renal 36.7% | CCRF-CEM leukemia 17.5% | MOLT-4 leukemia 17.8%

COc1cccc(N2CCN(c3ncnc4c3[nH]c3ccc(F)cc34)C[C@H]2C)c1
active: SK-MEL-5 melanoma -62.3% | MOLT-4 leukemia 6.42%
inactive: HCT-15 colon 68.4% | HT29 colon 70.4% | SNB-75 CNS 63.2% | SNB-19 CNS 68.7% | U251 CNS 67.9% | PC-3 prostate 38.2% | UACC-62 melanoma 40.5% | LOX IMVI melanoma 63.1% | SK-MEL-28 melanoma 50.7% | SK-MEL-2 melanoma 55% | EKVX NSCLC 50.9% | SN12C renal 71.5% | UO-31 renal 31.6% | TK-10 renal 95% | ACHN renal 63.2% | CAKI-1 renal 42.9% | A498 renal 37% | CCRF-CEM leukemia 33.3%

O=C(CCn1c[n+](CC(=O)c2ccc(-c3ccccc3)cc2)c2ccccc21)Nc1cccc2cccnc12
inactive: HCT-15 colon 93.8% | HT29 colon 51.8% | SNB-75 CNS 41% | SNB-19 CNS 41.6% | U251 CNS 42.9% | PC-3 prostate 30.9% | SK-MEL-5 melanoma 20.8% | UACC-62 melanoma 15.1% | LOX IMVI melanoma 57.9% | SK-MEL-28 melanoma 38.9% | SK-MEL-2 melanoma 65.4% | EKVX NSCLC 61.9% | SN12C renal 53.6% | UO-31 renal 82.6% | TK-10 renal 97.5% | ACHN renal 103% | CAKI-1 renal 77.7% | A498 renal 88.7% | CCRF-CEM leukemia 36.1% | MOLT-4 leukemia 47.9%

COc1c(N2CC3CCCNC3C2)c(F)cc2c(=O)c(C(=O)N/N=C/c3ccccc3)cn(C3CC3)c12 (stereo not given)
inactive: HCT-15 colon 76.3% | HT29 colon 72.6% | SNB-75 CNS 88.7% | SNB-19 CNS 101% | U251 CNS 94.7% | PC-3 prostate 86.9% | SK-MEL-5 melanoma 87.8% | UACC-62 melanoma 105% | LOX IMVI melanoma 83.7% | SK-MEL-28 melanoma 94.3% | SK-MEL-2 melanoma 111% | EKVX NSCLC 94.7% | SN12C renal 91.5% | UO-31 renal 86.4% | TK-10 renal 99.5% | ACHN renal 105% | CAKI-1 renal 91.9% | A498 renal 74.9% | CCRF-CEM leukemia 78.2% | MOLT-4 leukemia 79.3%

CCCn1cnc2c(c1=N)C(c1ccc(OC)cc1)c1sc3c(CC)cccc3c1O2 (stereo not given)
inactive: HCT-15 colon 18.9% | SNB-75 CNS 16.5% | SNB-19 CNS 22% | U251 CNS 20.5% | SK-MEL-5 melanoma 30.3% | UACC-62 melanoma 15.9% | LOX IMVI melanoma 27.4% | SK-MEL-28 melanoma 57.8% | SK-MEL-2 melanoma 40.5% | EKVX NSCLC 46.4% | SN12C renal 29.5% | UO-31 renal 33.5% | TK-10 renal 74.6% | ACHN renal 35.7% | CAKI-1 renal 32.8% | MOLT-4 leukemia 14.5%
active: HT29 colon 5.9% | PC-3 prostate 3.57% | A498 renal -11.5% | CCRF-CEM leukemia 4.77%

O=C(CCn1c[n+](CC(=O)c2ccc(F)cc2)c2ccccc21)Nc1cccc2cccnc12
inactive: HCT-15 colon 106% | HT29 colon 58.6% | SNB-75 CNS 75.6% | SNB-19 CNS 71.1% | U251 CNS 79.3% | PC-3 prostate 63.4% | SK-MEL-5 melanoma 33.4% | UACC-62 melanoma 55.7% | LOX IMVI melanoma 84.6% | SK-MEL-28 melanoma 60.1% | SK-MEL-2 melanoma 81.7% | EKVX NSCLC 89.5% | SN12C renal 94% | UO-31 renal 88.9% | TK-10 renal 107% | ACHN renal 95.7% | CAKI-1 renal 99.9% | A498 renal 130% | CCRF-CEM leukemia 68.3% | MOLT-4 leukemia 65.2%

CN1CCN(c2ccc(/C=N/n3cnc4oc(-c5ccccc5)cc4c3=N)cc2)CC1
inactive: HCT-15 colon 83.9% | HT29 colon 66.2% | SNB-75 CNS 55.3% | SNB-19 CNS 101% | U251 CNS 100% | PC-3 prostate 63.2% | SK-MEL-5 melanoma 88.6% | UACC-62 melanoma 93% | LOX IMVI melanoma 61.3% | SK-MEL-28 melanoma 77.8% | SK-MEL-2 melanoma 103% | EKVX NSCLC 88.4% | SN12C renal 66% | UO-31 renal 63.7% | TK-10 renal 119% | ACHN renal 70.1% | CAKI-1 renal 72.5% | A498 renal 81.4% | CCRF-CEM leukemia 44.8% | MOLT-4 leukemia 44.4%

Oc1ccc(CSc2nnc(-c3ccc(Cl)cc3)n2-c2ccccc2)c2cccnc12
active: U251 CNS 3.32% | SK-MEL-5 melanoma 5.67% | UACC-62 melanoma 9.41% | UO-31 renal 0.657%
inactive: HCT-15 colon 14.4% | HT29 colon 92.7% | SNB-75 CNS 16.6% | SNB-19 CNS 13.3% | PC-3 prostate 19.1% | LOX IMVI melanoma 29.5% | SK-MEL-28 melanoma 42.4% | SK-MEL-2 melanoma 35.2% | EKVX NSCLC 28.6% | SN12C renal 33.2% | TK-10 renal 28.2% | ACHN renal 30.5% | CAKI-1 renal 48.7% | A498 renal 50.2% | CCRF-CEM leukemia 20.8% | MOLT-4 leukemia 28.5%
